Screening results: PubChem BioAssay, National Center for Advancing Translational Sciences (NCATS)
HEK cytotox – Cytotoxic Profiling in HEK 293 Cell Line of Diverse Libraries Using Quantitative High-Throughput Screening; HEK 293 viability, ATP luminescence (CellTiter-Glo), 48-72 h; hit rate 6.6% among 94,000; Potency, µM (highest dose often 115 µM), without a hit: at the highest dose activity change, negative = cytotoxicity, actives largely listed as inhibitors; note: nearly all actives have a fitted effect of over 60% in size
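Luminescence from cellular ATP, measured with CellTiter-Glo, indicates HEK 293 viability. Cells plated at 250 cells/well are treated with compound for 48 or 72 hr at 37 degree Celsius before reagent addition.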
FLuc inh – Firefly luciferase inhibition profiling of diverse chemical library using quantitative high-throughput screening | Potency, µM (titrated, usually from 115 µM), most hits filed as inhibitors | purified P. pyralis luciferase, luminescence, biochemical | hit rate 2.5% among 76,000 | AID 1347043, 2019 | Luciferin 4-monooxygenase (Photinus pyralis), P08659; note: nearly all actives have a fitted effect of over 65% in size
Target sequence (P08659 whole entry, looked up): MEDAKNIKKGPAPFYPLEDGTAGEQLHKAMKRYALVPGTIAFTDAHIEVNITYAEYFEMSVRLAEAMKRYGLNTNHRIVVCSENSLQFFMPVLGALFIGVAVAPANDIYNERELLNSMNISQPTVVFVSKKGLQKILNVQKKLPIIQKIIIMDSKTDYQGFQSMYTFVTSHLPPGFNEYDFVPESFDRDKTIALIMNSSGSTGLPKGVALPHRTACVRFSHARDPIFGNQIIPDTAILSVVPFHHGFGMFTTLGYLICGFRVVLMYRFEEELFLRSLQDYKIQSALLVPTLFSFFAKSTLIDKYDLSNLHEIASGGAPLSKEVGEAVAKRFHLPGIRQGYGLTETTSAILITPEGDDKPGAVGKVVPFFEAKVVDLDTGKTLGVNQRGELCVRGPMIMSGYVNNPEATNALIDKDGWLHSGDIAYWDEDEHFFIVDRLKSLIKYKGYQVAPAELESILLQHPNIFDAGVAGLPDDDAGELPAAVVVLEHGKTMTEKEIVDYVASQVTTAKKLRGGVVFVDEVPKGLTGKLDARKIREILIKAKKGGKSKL
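Biochemical qHTS: compound (6-point titration) added to 10uM D-luciferin plus 10uM ATP in Tris acetate pH 7.5 buffer with Mg, Tween-20 and BSA, then purified enzyme at 10nM; light output imaged.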
hNpr1 antagonist – Natriuretic polypeptide receptor (hNpr1) antagonism - Primary qHTS. hit rate 1.6% among 76,000. HEK293 hNpr1 GloSensor cGMP, ANP-stimulated luminescence. Atrial natriuretic peptide receptor 1 (Homo sapiens), P16066. Potency, µM (titrated, usually from 46.3 µM), for the others: at the highest dose activity change, negative = inhibition, hits mostly inhibitors; calls by dose curve; note: nearly all actives have a fitted effect of over 60% in size
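Compound pre-incubated 30 min at room temperature on GloSensor-loaded HEK293 cells stably carrying hNpr1 and the pGS-40F cGMP biosensor. Stimulation uses hNppA at 0.1 nM final; luminescence is taken at baseline and 20 min post-agonist.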
3T3 cytotox – Cytotoxic Profiling in NIH 3T3 Cell Line of Diverse Libraries Using Quantitative High-Throughput Screening; NIH 3T3 viability, CellTiter-Glo ATP luminescence, 48-72 h; Potency, µM (highest dose often 96.7 µM), inactives show at the top dose activity change, negative = cytotoxicity, usual class: inhibitors; hit rate 4.3% among 94,000; note: nearly all actives have a fitted effect of over 55% in size
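Luminescent ATP readout (CellTiter-Glo, 10 min RT) after 48 or 72 hr compound exposure of NIH 3T3 cells seeded at 400 cells/well in 1536-well format; quantitative HTS.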
The depositor's hits bear a star; i = inactive; ? = inconclusive; . = not tested or not shown; [ ] = another dose, or the depositor's remark. A selection: hits, their analogues and other compounds. The true share with any hit is near 11%. Unless noted, calls come from the whole dose curve; as a rule, active = well fitted curve in the direction sought with a large enough effect; inconclusive = small, poorly fitted or top-dose-only effect, or another doubt; inactive = no such curve, though single readings can be large; an effect the other way counts as inactive or inconclusive. % is set by controls: 0 for no effect and ±100 for the full control effect; potency is the fitted concentration of half-maximal effect.

SMILES	HEK cytotox	FLuc inh	hNpr1 antagonist	3T3 cytotox
FC(F)(F)Oc1ccc(Nc2cnc3ccc(N4CCOCC4)nn23)cc1	50µM*	i	-5%[70.6 µM]	?
O=C(NCCNC(=O)C1CC1)c1ccc(-c2cncnc2)cc1	i	.	.	2%[138 µM]
COc1ccc(-c2cc3c(=O)n(CCNC(=O)c4ccc(C)c(F)c4)ccn3n2)cc1	3%	i	-17%	-14%
Cc1ccc(CNC(=O)c2cc3n(n2)CC(c2ccc(Cl)cc2)OC3)cc1 (stereo not drawn)	?	i	?	?
Cc1cc(C)n(CCC(=O)N[C@@H]2CN(Cc3ccccc3)C[C@H]2CN(C)C)n1	4%	i	-2%	4%
COCCN1CCCN(C(=O)c2cc(C)ccc2C)c2ccccc21	?	i	4%	?
O=C(NC1CCOCC1)c1cc(-c2ccccc2F)cc2c1OCCN2Cc1cccnc1	?	i	2%	-26%
CCCCc1cc(C[C@@H]2C[C@H](NC(=O)c3cccc(F)c3)C2(C)C)no1	63µM*	i	?	63µM*
CN(Cc1ccc(F)cc1)c1ccc2ncc(Nc3ccncc3)n2n1	?	i	?	?
Cc1nnc2ccc(N3CCN(C(=O)c4ccccn4)CC3)nn12	-8%[172 µM]	.	.	-13%[138 µM]
Fc1ccc(-c2nnc3ccc(Nc4ccc(N5CCOCC5)cc4)nn23)nc1	?	i	-1%[70.6 µM]	?
COc1ccc(NC(=O)c2c(C)nc3n2CCC(Nc2ccc(F)cc2)C3)cn1 (stereo not drawn)	-26%[172 µM]	i	8%[70.6 µM]	?
CN(C)c1cccc(C(=O)Nc2ncc(-c3cnn(C)c3)c3c2OCC3)c1	-27%[172 µM]	?	6%[70.6 µM]	?
CC(C)(C)c1ccc(C(=O)Nc2nc3c(s2)C[C@@H]2[C@](C)(CO)[C@H](O)CC[C@@]2(C)[C@@H]3CC(=O)N2CCC(C(N)=O)CC2)cc1	?	?	-8%	28µM*
CN(Cc1ccccc1)C(=O)CN1C(=O)COc2ccc(C(=O)COc3ccc(F)cc3)cc21	20µM*	i	-1%	?
CCCn1cc(-c2ccnc(NC3CCN(Cc4cccnc4)CC3)n2)c(C)n1	28µM*	i	?	?
Cc1cc(C)c(C)c(S(=O)(=O)NC2CCN(c3ccc(=O)n(CC4CC4)n3)CC2)c1C	32µM*	i	?	?
O=C(N[C@H]1CCN2C(=O)c3cc(-c4ccc5c(c4)OCO5)ccc3NC(=O)[C@H]12)c1cccc(F)c1	?	i	-11%	79µM*
Cc1ccc(-c2ncc3c(n2)OCCN(c2ccccc2)C3=O)cc1F	?	?	7.1µM*	?
O=C(Nc1ccc2c(N3CCCCC3)ncnc2c1)c1ccsc1	?	?	-17%	?
Cc1ccc(C(=O)N2CCCC3(C2)Nc2cccnc2NC3=NC2CCCC2)cc1F (stereo not drawn)	71µM*	i	3%	?
COCC(=O)N[C@H]1C[C@@H](Cc2cc(CN(C)c3ccccc3)on2)C1(C)C	45µM*	i	-17%[70.6 µM]	?
COc1ccccc1-c1ccc(CN2CCC(NC(=O)c3cccc(Cl)c3)C2)cc1 (stereo not drawn)	20µM*	.	.	22µM*
CN(C)c1cc(=O)c2ccnc(Nc3ccccn3)c2o1	-25%[230 µM]	i	8%[70.6 µM]	71µM*
Cc1ccc(NC(=O)N2CCC(OC3CCN(S(C)(=O)=O)CC3)CC2)cc1	-13%	?	-6%	-23%
SMILES	HEK cytotox	FLuc inh	hNpr1 antagonist	3T3 cytotox
O=C1COCC2(CN1Cc1cccc(OC(F)(F)F)c1)CN(c1ccccc1F)C2	89µM*	i	0%[70.6 µM]	89µM*
O=C(c1ccc(F)c(F)c1)N1CCC(c2n[nH]c(=O)n2-c2ccccc2)CC1	-6%	i	0%	?
CN(Cc1ccccc1C(F)(F)F)C(=O)Cc1cccc(Cl)c1	79µM*	i	0%[70.6 µM]	?
Cc1nn(-c2ccccc2)c(C)c1[C@@H]1C=C[C@@H](NC(=O)CCCC(=O)O)C1	i	i	6%[70.6 µM]	i
CNC(=O)CN1CCCC(N2CCN(c3cccc(C(F)(F)F)c3)CC2)C1 (stereo not drawn)	-19%	i	2%	-32%
O=C1NCc2ccccc2CC12CCN(Cc1ccc(-c3ccccc3)cc1)C2 (stereo not drawn)	35µM*	.	.	35µM*
COc1cccc(C(=O)N(C)Cc2ccc(-c3ccccc3)cc2)c1	71µM*	i	6%[70.6 µM]	?
CCCN[C@H]1C[C@@H](Cc2cc(COc3ccccc3)on2)C1(C)C	?	i	-5%[70.6 µM]	?
O=C(NCC(F)(F)F)C1CCCCN1Cc1ccc(-c2cccs2)cc1 (stereo not drawn)	-6%	.	.	-2%
FC(F)(F)c1ccc2c(c1)nc1n2[C@@H](CNCc2c[nH]c3ccccc23)COC1	89µM*	i	-17%[70.6 µM]	?
Cc1cc(=O)n(CC(=O)Nc2c(C)cccc2C)c(N(C)Cc2ccccc2)n1	-27%	i	0%	?
O=c1n(-c2ccc(Cl)cc2)nc2n1CCN(Cc1cccnc1)C2	?	.	.	-19%
O=C(Nc1cccc(-c2ccc(N3CCCC3)nn2)c1)Nc1cc(F)ccc1F	?	5µM*	?	?
COc1ccc(C(=O)N2CCCN(c3nccc(Nc4ccc(C)cc4)n3)C2)cc1	11µM*	.	.	?
O=C(Nc1cccc(-c2nnc3n2CCCC3)c1)Nc1ccccc1F	-11%	i	-8%	-13%
Cc1ccsc1-c1[nH]nc2ncc(-c3cccc(CO)c3)nc12	79µM*	?	-6%[70.6 µM]	?
COc1ccc(CN2CCC3(CC(=O)NC3=O)C2)cc1OCc1ccccc1 (stereo not drawn)	1%	i	3%	i
COc1ccc2c(C)c(C(=O)N3CCOC(c4ccc(F)cc4)C3)oc2c1 (stereo not drawn)	?	i	-14%	?
CCOc1ccccc1NC(=O)Cn1c(=O)c(-c2noc(C)n2)c2n(c1=O)CCCCC2	1%	i	-6%	4%
COc1ccc(-c2cc3c(=O)n(CCNC(=O)c4ccc(OC)c(OC)c4)ccn3n2)cc1	?	?	-23%	-9%
Cn1ncc2c(C(=O)NCc3ccccc3)cc(-c3cccc(F)c3)nc21	40µM*	.	.	?
COc1ccc(F)cc1-c1cccc(C(=O)NCC(=O)NCCc2ccccc2)c1	?	.	.	-27%
CN(C)C(=O)c1nc(-c2ccc(Cl)cc2)c2ccccn12	100µM*	?	7%[70.6 µM]	?
O[C@@H]1C[C@@H](c2nc(-c3ccc4c(c3)OCO4)no2)N(Cc2ccccn2)C1	?	45µM*	-1%[70.6 µM]	-17%[174 µM]
COc1ccc(CC(=O)N2CCC3(CC2)CC(c2cccc(C(F)(F)F)c2)=NO3)cc1	40µM*	.	.	?
